# High-throughput results from PubChem BioAssay.
# PLC-gamma1 inh = PLC-gamma1 enzyme inhibitors, primary screen, biochemical, fluorescence, purified enzyme. hit rate 0.84% among 370,000. fluorogenic substrate. inhibition, % at 12.2 µM; in the data active means inhibition above about 9.5%
# Target sequence (P19174 whole entry, looked up): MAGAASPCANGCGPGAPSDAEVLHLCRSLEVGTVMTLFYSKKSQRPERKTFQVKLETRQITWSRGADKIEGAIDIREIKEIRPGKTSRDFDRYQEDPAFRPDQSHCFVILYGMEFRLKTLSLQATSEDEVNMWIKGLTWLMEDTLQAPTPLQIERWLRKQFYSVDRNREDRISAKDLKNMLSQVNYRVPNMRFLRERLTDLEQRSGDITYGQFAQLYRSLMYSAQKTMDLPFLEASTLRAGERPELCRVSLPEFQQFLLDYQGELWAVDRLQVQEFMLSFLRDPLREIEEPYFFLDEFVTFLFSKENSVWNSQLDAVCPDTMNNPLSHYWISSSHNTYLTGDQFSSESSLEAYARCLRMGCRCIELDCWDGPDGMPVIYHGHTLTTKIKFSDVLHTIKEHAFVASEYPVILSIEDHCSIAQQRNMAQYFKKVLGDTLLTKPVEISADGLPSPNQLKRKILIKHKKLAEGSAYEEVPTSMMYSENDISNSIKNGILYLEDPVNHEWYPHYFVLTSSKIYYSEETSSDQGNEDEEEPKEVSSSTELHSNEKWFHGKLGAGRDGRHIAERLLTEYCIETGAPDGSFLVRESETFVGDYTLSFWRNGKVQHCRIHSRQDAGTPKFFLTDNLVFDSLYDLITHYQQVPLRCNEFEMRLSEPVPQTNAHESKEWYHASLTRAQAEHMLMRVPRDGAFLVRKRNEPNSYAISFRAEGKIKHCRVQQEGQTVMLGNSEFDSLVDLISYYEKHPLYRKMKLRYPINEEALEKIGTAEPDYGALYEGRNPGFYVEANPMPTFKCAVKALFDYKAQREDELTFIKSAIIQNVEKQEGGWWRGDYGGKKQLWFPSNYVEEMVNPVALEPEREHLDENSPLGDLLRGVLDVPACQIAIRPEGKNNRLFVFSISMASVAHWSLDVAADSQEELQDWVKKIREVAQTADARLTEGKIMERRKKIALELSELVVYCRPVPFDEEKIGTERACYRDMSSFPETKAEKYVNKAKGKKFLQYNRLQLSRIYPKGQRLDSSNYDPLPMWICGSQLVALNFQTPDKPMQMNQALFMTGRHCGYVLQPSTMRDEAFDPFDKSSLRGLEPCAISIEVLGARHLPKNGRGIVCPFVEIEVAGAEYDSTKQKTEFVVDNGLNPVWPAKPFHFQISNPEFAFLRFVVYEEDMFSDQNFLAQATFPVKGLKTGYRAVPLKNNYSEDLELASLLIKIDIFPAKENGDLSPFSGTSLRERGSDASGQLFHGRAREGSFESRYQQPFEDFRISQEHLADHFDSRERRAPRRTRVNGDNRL
# ADAM10 inh = human ADAM10 inhibitors, primary screen, biochemical, QFRET, HTS. Disintegrin and metalloproteinase domain-containing protein 10 (Homo sapiens), O14672. recombinant ADAM10, EDANS/DABCYL FRET peptide cleavage, 3 h. inhibition, % at 7 µM. hit rate 0.62% among 370,000. AID 720582, 2013;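 active means inhibition above a per-campaign cutoff equal to the mean of compounds falling between control-based bounds plus 3 SD, cut at about 20% in these data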;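 further: 0% = DMSO wells while the 100% control is not disclosed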
# PLC-beta3 inh = human PLC-beta3 inhibitors, primary screen, biochemical, fluorescence; 1-phosphatidylinositol 4,5-bisphosphate phosphodiesterase beta-3 (Homo sapiens), Q01970; Purified PLC-beta3, fluorogenic substrate; inhibition, % at 12.2 µM; hit rate 0.18% among 370,000;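 further: 0% = median of compound wells on plate and 100% = full blocker control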
# proKLK7 act = proKLK7 zymogen activators, primary screen, biochemical, fluorescence intensity; activation, % at 7 µM; Kallikrein-7 (Homo sapiens), P49862; hit rate 0.9% among 370,000; purified proKLK7, EDANS-DABCYL substrate fluorescence; 100% is mature enzyme control, 0% vehicle;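 active means activation above the mean of all tested compounds plus 3 SD, computed per campaign excluding outliers beyond control limits, cut at about 13% in these data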
# sPLA2-III inh = human group III sPLA2 inhibitors, primary screen, biochemical, QFRET, BODIPY PC-A2 liposome substrate | inhibition, % at 12.2 µM | QFRET BODIPY PC-A2 liposome hydrolysis, fluorescence | Group 3 secretory phospholipase A2 (Homo sapiens), Q9NZ20 | hit rate 0.56% among 370,000 | AID 743126, 2013;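 active means inhibition above mean plus 3 SD of compounds lying within the high and low control bounds, cut at about 19% in these data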;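 further: 0% = median of test compound wells and 100% = no enzyme DMSO wells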
# ADAM17 inh = ADAM17 inhibitors, primary screen, biochemical, QFRET; Disintegrin and metalloproteinase domain-containing protein 17 (Homo sapiens), P78536; recombinant ADAM17, EDANS/DABCYL FRET peptide cleavage; inhibition, % at 6.95 µM; hit rate 0.83% among 370,000;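 active means inhibition above the mean of compounds lying between control limits plus 3 SD, set per campaign, cut at about 8.5% in these data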;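 further: 0% = DMSO-only wells as the low control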
# PLCgamma1 ctr = PLC-gamma1 enzyme inhibitors, counter-screen for PLC-beta3 inhibitor project, biochemical, fluorescence; shares compounds with PLC-gamma1 inh; purified PLC-gamma1, fluorogenic substrate; inhibition, % at 12.3 µM; hit rate 3.1% among 3,300; in the data active means inhibition above about 9.5%
# PLCb3 confirm = PLC-beta3 inhibitor confirmation, biochemical, fluorescence, purified enzyme; shares compounds with PLC-gamma1 inh; fluorogenic substrate fluorescence; inhibition, % at 12.3 µM; hit rate 1% among 3,300
# * hit, by the source's call; nt = not tested or not shown. In the library only some 3.4% were active in any assay of this set; here they are far more common. Unless noted, no stated cut-off is given here; in the data, active means inhibition above about 11%; inactive means the rest.
SMILES,PLC-gamma1 inh,ADAM10 inh,PLC-beta3 inh,proKLK7 act,sPLA2-III inh,ADAM17 inh,PLCgamma1 ctr,PLCb3 confirm
O=C(NCCc1ccccc1)c1nc(-c2cccs2)no1,4,4,0,0,-2,2,nt,nt
CCOC(=O)COc1nc2ccc(Br)cc2c(-c2ccccc2)c1C(C)=O,9.8*,0,-3,0,0,3,-5,-4
CC(=O)N1CCN(C(=O)CSc2cc(C)c(Br)cc2C)CC1,-1,5,-11,0,7,-5,nt,nt
CCN(CC)C(=O)CC[C@H]1CC[C@]2(CCCN(C(=O)C3CCCC3)C2)O1,-1,-8,-1,0,13,-3,nt,nt
S=C(NCCCNC(=S)Nc1ccccc1)Nc1ccccc1,13*,-1,4,0,13,3,-7,-5
CC(C)CN1C(=O)C[C@]2(C(=O)N(C)c3ccc(NC(=O)c4cc(F)ccc4F)cc32)C1c1ccccc1 (some centres undefined),-1,1,1,0,-8,-4,nt,nt
O=C(Nc1ccc2c(c1)OCCO2)C(C1CC1)n1c(=O)c(-c2ccccc2)nc2ccccc21 (centres undefined),-8,-25,-12,-6,3,-9,nt,nt
COC(=O)COc1nc(C)c2c(c1C#N)CC(C)(C)OC2,1,6,11*,0,7,-2,4,6
O=C(CN1CCOCC1)Nc1nc(-c2ccc(Cl)cc2)cs1,2,5,6,0,-8,-2,nt,nt
CCC(=O)c1cc2c(C)cc(=O)oc2c(C)c1OC,-3,-12,-7,0,4,-3,nt,nt
Cc1cc(S(=O)(=O)Nc2ccc(C(=O)N3CCN(C(=O)c4ccco4)CC3)cc2)ccc1F,11*,3,4,0,-8,3,5,4
O=C(O)c1ccc2c(c1)C(=O)N(c1nccs1)C2=O,0,3,-3,1,2,0,nt,nt
Cc1ccc(C(=O)NC(=S)Nc2ccc(CN3CCOCC3)cc2)cc1,10*,-7,-2,0,8,0,-7,-3
COC(=O)c1ccc(COc2ccc3ccc(=O)oc3c2)o1,-22,-129,-28,-1,1,-37,nt,nt
Cc1ccc(C)c(SCC(=O)NCc2ccco2)c1,0,-7,12*,-1,3,1,-8,-6
CCCCN(C(=O)CNC(=O)c1ccco1)C(C(=O)NC1CCCC1)c1ccc(OC)cc1 (centres undefined),12*,0,-1,1,-2,-1,-3,-2
O=C(COc1ccccc1)N=C1SC2CS(=O)(=O)CC2N1c1ccc(F)cc1F (centres undefined),10*,11,-2,0,2,1,1,-5
CC(C)c1cc(=O)n2[nH]c(SCc3ccccc3Cl)nc2n1,13*,-1,-5,0,8,-10,-3,-2
Cc1cccc(CS(=O)(=O)Cc2ccc(C(=O)O)o2)c1,11*,-6,3,1,15,-1,-6,0
COc1ccc(CCNC(=O)CCNS(=O)(=O)c2cccc3nonc23)cc1OC,-5,4,0,0,0,-4,nt,nt
CCCCOc1ccc(C(=O)Nc2cccc(-n3cnnn3)c2)cc1OC,1,3,-5,0,-9,-1,nt,nt
Cc1ccc(-c2nnn(CC(=O)N3CCCCC3)n2)c(-n2cnnn2)c1,8,5,12*,-1,16,3,-3,1
COc1cccc(CNCc2ccccn2)c1OC,3,4,14*,0,3,4,-6,-4
CCOC(=O)Cc1csc(SCC(=O)c2c(N)n(CC(C)C)c(=O)n(C)c2=O)n1,10*,7,0,-1,0,1,-2,2
Cc1c(C(=O)NCc2n[nH]c(=S)n2-c2ccc(F)cc2)cccc1[N+](=O)[O-],3,6,2,0,5,3,nt,nt
SMILES,PLC-gamma1 inh,ADAM10 inh,PLC-beta3 inh,proKLK7 act,sPLA2-III inh,ADAM17 inh,PLCgamma1 ctr,PLCb3 confirm
CCNC(=S)Nc1ccc(Cl)c([N+](=O)[O-])c1,0,1,-2,0,-1,-3,nt,nt
O=C(CSc1nncn1-c1ccccc1)Nc1ccc(N2CCOCC2)cc1,9.8*,8,1,0,6,4,-4,-2
O[C@H](COc1ccccc1)CN1CCC(C(O)(c2ccccc2)c2ccccc2)CC1,5,2,12*,0,-17,5,-4,-1
CC(C)(C)c1cc(CCC(=O)NCCc2ccccn2)cc(C(C)(C)C)c1O,-1,7,-2,0,4,5,nt,nt
O=C(Nc1ccc(C(O)c2ccccc2)cc1)[C@@H]1O[C@H](CO)[C@H](O)[C@H](O)[C@H]1O (some centres undefined),14*,2,8,-1,13,3,-7,-2
COc1cc(CNc2ccc3[nH]c(=O)[nH]c3c2)cc(Br)c1OCc1ccccc1F,-139,-58,-181,-1,0,-40,nt,nt
Cc1ccc(-n2c(Cc3cccs3)nnc2SCC(=O)Nc2ccccc2-c2ccccc2)cc1,3,12,2,0,-11,8,nt,nt
S=C(N/N=C/c1cccc2ccccc12)Nc1cccc(Cl)c1,-9,0,-12,-1,-9,1,nt,nt
COc1ccc(NS(=O)(=O)c2cc(NC(=O)c3cccnc3Cl)ccc2N2CCCC2)cc1,10*,17,0,0,-3,4,2,-7
CCOc1ccccc1N1CCN(C(=S)NCc2ccccc2)CC1,9.7*,0,4,1,12,1,-2,-2
COc1ccc(/C(C)=N/N=C(N)N)c(O)c1,5,4,-5,0,1,0,nt,nt
Cc1ccc(S(=O)(=O)N2[C@@H](c3ccc(Cl)cc3)C(C(=O)O)=CC[C@H]2c2ccc(Cl)cc2)cc1,9.8*,-4,-7,0,-40,0,-4,-4
Cc1ccc(S(=O)(=O)N2CCCCC2)cc1NC(=O)COC(=O)C1CC1,5,-22,-7,0,7,-2,nt,nt
